Source: PubChem
Tb PGK inh = qHTS Assay to Find Inhibitors of Phosphoglycerate Kinase | Phosphoglycerate kinase, glycosomal (Trypanosoma brucei brucei), P07378 | PGK/GAPDH coupled, Kinase-Glo luminescence, 60 min | Potency, µM (titrated, usually from 57.5 µM), without a hit: top-dose activity change, negative = inhibition, actives largely listed as inhibitors | actives 0.043% (n = 380,000) | AID 602233, 2012; note: potency is the fitted concentration of half-maximal effect; nearly all actives have a fitted effect of over 60% in size
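Luminescent ATP detection (Kinase-Glo Plus) follows a 60-minute room-temperature incubation, with wells lacking PGK as controls. Buffer: 100 mM TEA (pH 7.6), 5 mM MgCl2, 0.01% Tween-20. Coupling enzyme GAPDH (100 nM final) supplies unstable 1,3-BPG in-well.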
Tb PFK block = qHTS Assay to Find Inhibitors of T. brucei phosphofructokinase | ATP-dependent 6-phosphofructokinase (Trypanosoma brucei brucei), O15648 | T. brucei PFK, ADP-Glo luminescence | Potency, µM (top dose mostly 57.5 µM), inactives show at the highest dose activity, negative = inhibition, hits mostly inhibitors | actives 0.17% (n = 330,000) | AID 485367, 2010;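 note: potency is the fitted concentration of half-maximal effect; 0% = uninhibited 1x PFK enzyme wells and -100% = no-enzyme wells; nearly all actives have a fitted effect of over 60% in size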
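1.25 nM PFK with 0.5 mM F6P and 0.1 mM ATP in 0.1 M TEA pH 8.0, 5 mM MgCl2, incubated 45 min at room temperature; ADP measured by ADP-Glo luminescence; compounds titrated up to 57 uM.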
Pin1 inh = qHTS Assay to Find Inhibitors of Pin1. Pin1 FP peptide displacement, HiFluor488, 10 min. Potency, µM (titrated, usually from 115 µM), inactives show top-dose activity, negative = inhibition, most hits filed as inhibitors. actives 0.009% (n = 390,000). AID 504891, 2011; active = well fitted inhibition curve with a large enough effect in the polarisation, with a control signal flat, not every such curve was filed as active; inconclusive = small, poorly fitted or top-dose-only effect, or effect the other way, or a change in a side signal; inactive = no such curve, though single readings can be large or run the other way; the % refers to the polarisation; note: potency is the fitted concentration of half-maximal effect
Target sequence (Q13526 whole entry, looked up): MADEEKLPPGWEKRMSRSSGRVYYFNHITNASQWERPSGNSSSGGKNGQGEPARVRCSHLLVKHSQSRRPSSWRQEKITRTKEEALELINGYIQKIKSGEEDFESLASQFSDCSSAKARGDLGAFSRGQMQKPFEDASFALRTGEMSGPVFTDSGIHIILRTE
PI4K2A inh = qHTS for small molecular inhibitors of PI4K2A. Phosphatidylinositol 4-kinase type 2-alpha (Homo sapiens), Q9BTU6. activity change, negative = inhibition, % at 76.9 µM. actives 0.13% (n = 420,000). AID 1346378, 2018. purified PI4K2A, ADP-Glo luminescence, 1 h; stronger effect = lower value; in the data active = activity change below about -50%; inconclusive = mostly about -30% to -49%;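 note: -100% = wells without enzyme as full effect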
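PI4K2A activity was measured by ADP-Glo luminescence: enzyme (4 ug/mL stock) and phosphatidylinositol (1.2 mM stock) in Tris pH 7.5/MgCl2/EGTA/Triton X-100 buffer were reacted with ATP (300 microM stock) for one hour at ambient temperature.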
PI5P4Ka inh = qHTS for Inhibitors of phosphatidylinositol 5-phosphate 4-kinase (PI5P4K); PI5P4Kalpha enzyme, ADP-Glo luminescence, 60 min; stronger effect = lower value; max response, %; Phosphatidylinositol 5-phosphate 4-kinase type-2 alpha (Homo sapiens), P48426; actives 1.2% (n = 330,000); active = max response of -50% or lower; inconclusive = between -30% and -50%; inactive = -30% or higher; note: value at the top dose of about 77 µM
Target sequence (P48426 whole entry, looked up): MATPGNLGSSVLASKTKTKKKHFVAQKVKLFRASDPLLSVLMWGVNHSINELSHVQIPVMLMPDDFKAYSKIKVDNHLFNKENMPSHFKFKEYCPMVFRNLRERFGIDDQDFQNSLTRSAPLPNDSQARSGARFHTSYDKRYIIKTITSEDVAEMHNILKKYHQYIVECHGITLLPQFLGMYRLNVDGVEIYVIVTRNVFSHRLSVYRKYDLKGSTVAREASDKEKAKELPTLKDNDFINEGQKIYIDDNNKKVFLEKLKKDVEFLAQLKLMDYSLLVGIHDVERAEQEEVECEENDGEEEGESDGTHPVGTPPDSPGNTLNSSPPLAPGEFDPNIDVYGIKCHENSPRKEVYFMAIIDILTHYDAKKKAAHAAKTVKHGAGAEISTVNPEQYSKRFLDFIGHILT
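Quantitative HTS of the MLSMR library against PI5P4Kalpha with substrate. ATP added last at 5 microM final; room temperature, 60 minutes. Remaining ATP depleted, ADP converted and read as luminescence.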
An asterisk follows results filed as active; i = inactive; ? = inconclusive; · = no result shown. Many of the other results were omitted from the sample, so hits are more common in it than they were. Unless noted, calls come from the whole dose curve; as a rule, active = well fitted curve in the direction sought with a large enough effect; inconclusive = small, poorly fitted or top-dose-only effect, or another doubt; inactive = no such curve, though single readings can be large; an effect the other way counts as inactive or inconclusive. Unless noted, % is set by controls: 0 for no effect and ±100 for the full control effect.

SMILES	Tb PGK inh	Tb PFK block	Pin1 inh	PI4K2A inh	PI5P4Ka inh
NN=C1c2ccccc2C(=O)C1C(=O)C(c1ccccc1)c1ccccc1 (stereo unspecified)	3%	·	?	-1	-51*
Brc1ccc2nc(-c3ccco3)c(Cc3ccccc3)n2c1	·	·	·	-6	?
CC(O)CNc1nc2c(c(=O)n(Cc3cccc(Cl)c3)c(=O)n2C)n1C (stereo unspecified)	11%	0%	-4%	-3	7
CC1CCCCN1C(=O)CSc1nnc(-c2ccccc2Cl)o1 (stereo unspecified)	i	·	6%	6	·
O=C1/C(=C/c2ccccn2)SC(=S)N1Nc1ncc(C(F)(F)F)cc1Cl	2%	·	1%	-11	-66*
O=C1NC(=S)NC(=O)C1=Cc1ccccc1C(=O)O	i	·	·	-11	-73*
COc1ccc(C(=O)Nc2ccncc2)cc1OC	-8%	-1%	-7%	-4	·
COc1ccc2[nH]c(=O)c(CN(Cc3ccco3)C(c3nnnn3Cc3ccccc3)C(C)C)cc2c1 (stereo unspecified)	-11%	2%	35%	-3	0
CN(CCO)c1nc(N)c2c(N)nc3c(c2c1C#N)CC(=O)N3C1CCCC1	·	-21%	·	·	·
COC(C[C@@H]1O[C@@H]1[C@H](O)[C@H](C)OCc1ccccc1)OC	i	-5%	12%	5	-86*
Nc1nc(N=Nc2ccc(O)cc2)cc(=O)[nH]1	-12%	·	·	-13	-52*
Cc1[nH]n2cnnc2c(=O)c1Br	-5%	-8%	1%	1	-51*
NC(=S)N=Nc1c(O)n(Cc2ccccc2)c2ccccc12	-2%	3%	-4%	3	2
Nc1cc(C(=O)O)c(N)c2c1C(=O)c1ccccc1C2=O	?	-12%	?	-55*	-83*
COc1ccc(NC(=O)N2CCN(S(C)(=O)=O)CC2)c(OC)c1	4%	1%	-1%	0	-4
Cc1ccccc1N=Nc1c(O)[nH]c2ccccc12	-4%	·	-2%	1	-7
CC(=O)Nc1ccc(Sc2ccccc2C(=O)O)cn1	-2%	6%	0%	-10	-56*
Cc1ccccc1-c1n[nH]c(=S)n1/N=C/C=C/c1ccco1	-16%	-6%	·	-22	-84*
CCOc1cc(/C=C2/C(=N)N3C(=NC2=O)SN=C3S(=O)(=O)C(C)C)ccc1OC(=O)c1ccco1	-13%	0%	24%	-11	-83*
CN(C)C(CNc1ccc(C(F)(F)F)cn1)c1ccccc1 (stereo unspecified)	i	1%	7%	6	5
N=C1SC(c2ccccc2)C(=O)N1c1ncc(Cc2ccccc2)s1 (stereo unspecified)	-4%	-3%	10%	1	-56*
CCOC(=O)C1C(c2ccc3c(c2)OCO3)NC(=O)NC1(O)C(F)(F)F (stereo unspecified)	i	-1%	-2%	1	-53*
Cc1cccc(CCNC(=O)CCS(=O)(=O)c2ccc3nc(C)sc3c2)c1	-6%	0%	-3%	3	3
COc1cc(/C=C2\C(=O)NN(c3ccc(C)cc3)C2=O)cc([N+](=O)[O-])c1O	-13%	8%	?	-5	-54*
COc1cc(/C=C2\C(=O)NN(c3ccccc3)C2=O)cc([N+](=O)[O-])c1O	-13%	?	·	-13	-70*
SMILES	Tb PGK inh	Tb PFK block	Pin1 inh	PI4K2A inh	PI5P4Ka inh
O=C(O)c1ccc(N=Nc2c(O)[nH]c3ccccc23)cc1	-24%	-1%	12%	-62*	?
O=C(O)CSc1sc(=S)sc1SCC(=O)O	·	12%	?	-4	·
CCCC(=O)OC/C(O)=C(\C#N)c1nc2ccccc2[nH]1	i	-1%	?	-3	-12
Cc1c(NC(=S)N/N=C/c2cc([N+](=O)[O-])ccc2O)c(=O)n(-c2ccccc2)n1C	-3%	5%	6%	-10	-61*
CCCNC(=O)C1CC(=O)N(c2ccc(OCc3ccc(F)cc3)cc2)C1 (stereo unspecified)	-19%	0%	-3%	-17	0
O=CNc1cc(-c2ccoc2)cn2c(-c3ccc(F)cc3)cnc12	·	·	·	-6	-60*
O=C(CN1CCN(c2ccc(F)cc2)CC1)NCc1ccc(Cl)cc1	-7%	-1%	-1%	-2	3
COc1ccc(/C=C2/CC/C(=C\c3ccc(OC)c(OC)c3OC)C2=O)c(OC)c1OC	-1%	-2%	25%	2	1
O=C(Cn1cnc2sc(-c3ccccc3)cc2c1=O)NCc1ccco1	13µM*	6%	5%	?	-83*
Cc1ccccc1-c1cc(C(=O)N2CCCC2)c2ccccc2n1	6%	2%	-1%	-4	-58*
Cc1c(N=Cc2ccncc2)c(=O)n(-c2ccccc2)n1C	i	-1%	1%	-7	0
CCOc1ccc(NC(=O)CSc2n[nH]c(=O)n2-c2ccccc2)cc1	-3%	1%	3%	1	·
COCCn1c(N)c(C(=S)NC(=O)c2cccs2)c(=O)[nH]c1=O	-8%	-3%	9%	-7	-82*
C/C(C=Nn1c(-c2ccc(F)cc2)n[nH]c1=S)=C/c1ccco1	·	·	·	-27	·
CCOc1ccc(OCCNC(=O)c2ccc3c(c2)nnn3CC)cc1	1%	1%	-2%	0	-9
O=C(Nc1ccc(N2CCOCC2)c(S(=O)(=O)Nc2ccc(Cl)cc2)c1)c1cnccn1	i	0%	0%	4	-25
CCC(C)NC(=O)c1c(F)c(F)c(F)c(F)c1F (stereo unspecified)	-8%	-1%	-6%	-63*	-1
O=S(=O)(O)c1cc(O)c(N=Nc2ccc(O)cc2O)c2ccccc12	25µM*	·	·	?	-78*
COc1ccc(OCc2cc(C(=O)NCCN3CCCC(O)C3)no2)c(Cl)c1 (stereo unspecified)	-7%	0%	0%	-6	-2
O=C(N=Nc1c(O)[nH]c2ccccc12)c1cc(NS(=O)(=O)c2cccs2)cc(NS(=O)(=O)c2cccs2)c1	-7%	-2%	-3%	-51*	-15
CCOC(=O)Cc1csc(NC(=O)c2ccoc2C)n1	-17%	-9%	-1%	-50*	·
Nc1ncnc(Nc2ccc(S(N)(=O)=O)cc2)n1	-3%	3%	-1%	-65*	1
Cc1ccc(OCC(=O)OC2=C(C(=O)c3ccccc3)N(C)S(=O)(=O)c3ccccc32)cc1	i	·	1%	6	·
Cc1cccc(NC(=O)c2ccc(Cl)nc2)n1	-1%	-5%	-5%	-4	-1
CNc1nc(N/N=C/c2cc3c(cc2[N+](=O)[O-])OCO3)nc(Nc2ccccc2)n1	-12%	-2%	43%	-4	-68*
N#Cc1ccccc1S(=O)(=O)N1CCN(CC(=O)NCC2(N3CCOCC3)CCCCC2)CC1	-10%	-4%	-3%	2	3
O=C(NC(=S)NCc1cccnc1)c1ccccc1F	-9%	-3%	-11%	-5	2
O=C(CCCN1C(=O)/C(=C/c2ccco2)SC1=S)Nc1cccc(C(=O)O)c1	-11%	0%	?	-1	-60*
